Compound activity: PubChem BioAssay, National Center for Advancing Translational Sciences (NCATS)
Rows were chosen to be rich in hits. Some 9.2% of all compounds tested hit in one or more screens of this group.
ELG1 DNA repair = ELG1-dependent DNA repair inhibition; HEK293T ELG1-luciferase reporter, luminescence, 16 h; DNA damage induced by 5-fluorouridine; hit rate 2.3% among 330,000; AID 504467; Potency, µM (titrated, usually from 46.1 µM), without a hit: at the highest dose activity change, negative = inhibition, actives largely listed as inhibitors; further: on the % scale 0 is the no-effect control and ±100 the full control effect; nearly all actives have a fitted effect of over 55% in size
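Luminescence from the luciferase reporter, measured 30 min after ONE-Glo reagent at room temperature, was the read-out. Beforehand, 2,000 cells per well were exposed for 16 hr at 37 °C to 5-fluorouridine together with compound or vehicle.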
ELG1 genotox = inducers of genotoxicity in HEK293T ELG1-luciferase cells; HEK293T ELG1-luciferase reporter, luminescence, 16 h; Potency, µM (top dose mostly 46 µM), for inactives: at the highest dose activity change, positive = activation, usual class: activators; hit rate 1.3% among 330,000; AID 504466; further: % of control where 0% means no effect; nearly all actives have a fitted effect of over 60% in size
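Screening used a luciferase reporter fused to human ELG1 in HEK293T cells. Luminescence was read on a CCD plate imager after 16 hr exposure and 30 min ONE-Glo incubation.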
SMN2 splice up = SMN2 splice variant enhancement. HEK293 SMN2-luciferase splicing reporter, luminescence, 30-36 h. Potency, µM (doses to about 46.1 µM), for the others: at the top dose activity change, positive = activation, actives largely listed as activators. hit rate 2.8% among 210,000. AID 1458; further: % of control where 0% means no effect; nearly all actives have a fitted effect of over 55% in size
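HEK293 cells carry an SMN2 […]–luciferase reporter in which exon 7 inclusion puts luciferase in frame. Cells were plated 10-12 h before compound addition, then incubated 30-36 h at 37C. ONE-Glo luminescence was read; sodium butyrate at 4.5 mM final served as control.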
NPC1 prom act = activators of NPC1 promoter; Huh7 NPC1 promoter luciferase reporter, 24 h; Potency, µM (series often up to 9.22 µM), for the others: at the top dose activation, hits mostly activators; hit rate 2.4% among 320,000; AID 485313; further: % of control where 0% means no effect; nearly all actives have a fitted effect of over 60% in size
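Compounds in DMSO were transferred onto Huh7 NPC1-luciferase reporter cells pre-incubated 2 h; after 24 h at 37 °C, Amplite reagent was dispensed and luminescence recorded 10 min later.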
FLuc modulator = firefly luciferase modulation, counter-screen for miR-21 project | P08659 | purified FLuc, Km substrates, luminescence inhibition | Potency, µM (titrated, usually from 57.5 µM), for inactives: at the highest dose activity change, negative = inhibition, usual class: inhibitors | hit rate 6.9% among 360,000 | AID 588342;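 further: plate controls were vehicle for no effect and reference inhibitor for full effect; nearly all actives have a fitted effect of over 55% in size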
Target sequence (P08659 whole entry, looked up): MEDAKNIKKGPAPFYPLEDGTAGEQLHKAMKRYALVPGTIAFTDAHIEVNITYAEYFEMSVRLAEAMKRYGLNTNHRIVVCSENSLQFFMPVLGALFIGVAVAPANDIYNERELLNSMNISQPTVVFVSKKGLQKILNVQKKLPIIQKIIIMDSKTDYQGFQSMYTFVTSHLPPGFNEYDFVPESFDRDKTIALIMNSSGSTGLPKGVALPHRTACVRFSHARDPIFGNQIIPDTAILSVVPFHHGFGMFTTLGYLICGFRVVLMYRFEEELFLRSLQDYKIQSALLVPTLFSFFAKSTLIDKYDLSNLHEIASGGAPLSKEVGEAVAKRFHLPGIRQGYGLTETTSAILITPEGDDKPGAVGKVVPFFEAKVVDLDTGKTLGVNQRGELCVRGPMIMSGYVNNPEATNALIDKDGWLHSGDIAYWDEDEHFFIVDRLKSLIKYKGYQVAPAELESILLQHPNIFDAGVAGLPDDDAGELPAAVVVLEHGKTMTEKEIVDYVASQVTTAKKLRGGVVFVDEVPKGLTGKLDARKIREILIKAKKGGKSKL
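Biochemical qHTS of compounds, final roughly 60 µM downward over six points, against 10 nM purified firefly luciferase using Km concentrations of substrates (10 uM D-luciferin, 10 uM ATP) in Tris acetate pH 7.5 buffer; luminescence output.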
Rab9 prom act = activators of Rab9 promoter. Huh7 Rab9 promoter-luciferase reporter, luminescence, 24 h. Potency, µM (doses to about 9.22 µM), inactives show at the top dose activation, negative = inhibition, hits mostly activators. hit rate 2.8% among 320,000; further: % of control where 0% means no effect; nearly all actives have a fitted effect of over 60% in size
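Cell-based reporter: Huh7 stable for Rab9 promoter-driven luciferase, plated in reduced-serum medium with 10% FBS at 1500 cells/well, compound-treated 24 h at 37 °C, luminescence read after 10 min reagent.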
* hit, by the source's call; ? = inconclusive; . = no result shown; [ ] = dose if it differs, or a comment. The call rests on the fitted dose curve; in most records, active means well fitted curve in the direction sought with a large enough effect; inconclusive means small, poorly fitted or top-dose-only effect, or another doubt; inactive means no such curve, though single readings can be large; an effect the other way counts as inactive or inconclusive. Potency means the concentration at half of the fitted maximal effect.

SMILES	ELG1 DNA repair	ELG1 genotox	SMN2 splice up	NPC1 prom act	FLuc modulator	Rab9 prom act
Cc1cn2c(=O)cc(COC(=O)c3cccc(NC(=O)COc4ccccc4Cl)c3)nc2s1	.	.	.	.	4.78µM*	.
Cc1ccc(Nc2ncccc2C(N)=O)cc1[N+](=O)[O-]	?	?	14.1µM*	?	12µM*	3.55µM*
Cc1cc(Cl)ccc1C(=O)C1CCCN(C(=O)c2cncs2)C1 (stereo not given)	9.2%	-3.5%	.	1.1%	0.1%	0.0%
CC(OC(=O)C1CC1)C(=O)Nc1cc(Cl)cc(Cl)c1 (stereo not given)	?	-4.0%	.	.	.	.
Cc1ccc2c(cnn2C(=O)CCC(=O)N2CCCCC2)c1	20.6%	-14.0%	.	-1.1%	12µM*	1.3%
C/C(=N\NC(=O)c1ccc(Cl)cc1)c1ccccn1	?	3.26µM*	.	?	7.57µM*	-20.1%
Cc1[nH]nc2cn[nH]c12	13µM*	-14.7%	6.1%	8.4%	0.2%	-0.8%
Cc1ccc(N/C(C(Cl)=C(Cl)Cl)=C(/Cl)[N+](=O)[O-])c(C)c1	-23.4%	-4.0%	-6.9%	0.4%	-9.2%	-3.3%
Nc1nccnc1C(=O)OCC(=O)NC1CCCc2ccccc21 (stereo not given)	1.9%	-0.3%	.	0.2%	-1.1%	-2.3%
O=C(O)CC1(CC(=O)NCc2ccc(Cl)cc2)CCCCC1	-8.1%	0.1%	.	1.2%	-1.3%	7.9%
O=C(c1ccc([N+](=O)[O-])o1)N1CCN(c2nc3ccc(F)cc3s2)CC1	?	-3.6%	.	-5.7%	5.5%	15.9%
Fc1ccc(-c2cc3nc(-c4ccccc4)cc(N4CCOCC4)n3n2)cc1	?	-5.6%	1.2%	-3.0%	-0.5%	-1.3%
COc1ccccc1NC(CC(=O)c1ccccc1)C(=O)OCC(=O)c1ccc(Br)cc1 (stereo not given)	?	2.06µM*	26.8%	19.9%	2.13µM*	10.9%
O=C(N/N=C/c1cccnc1)c1ccc2c(c1)OCO2	?	?	.	?	8.49µM*	?
CCOc1ccc(OCc2cccc(C(=O)N3CCCCCC3)c2)cc1	?	?	1.78µM*	0.316µM*	0.536µM*	0.282µM*
CCOC(=O)c1sc2nc(C)cc(-c3ccccc3)c2c1N	-6.8%	1.7%	-17.9%	-6.4%	0.6%	-17.2%
COc1ccc(CC(=O)Nc2ccc3nc(N4CCCCC4)cc(C)c3c2)cc1	.	.	-8.7%	.	-17.2%	.
CC(Sc1nc2ccccc2o1)C(=O)O (stereo not given)	?	?	-19.1%	-3.3%	15.1µM*	3.8%
O=C(CCN1C(=O)/C(=C/c2ccccc2)SC1=S)Nc1ccccn1	18.4%	-1.9%	.	-1.1%	-11.9%	-3.7%
CCC(=O)Nc1ccc(NC(=O)c2ccc3c(c2)OCO3)cc1	?	14.3%	-1.1%	-2.4%	-18.8%	-5.7%
CCN(CC)c1ccc(NC(=O)c2ccc3c(c2)OCO3)cc1	?	?	.	?	6.75µM*	2.24µM*
Cc1cc(C)n(CC(C)NC(=O)c2cc(COc3ccc(F)c(F)c3)on2)n1 (stereo not given)	?	13.5%	.	?	?	25.6%
Cc1ccc(CNC(=O)Nc2ccccc2)c(C)c1	?	18.3µM*	.	2.51µM*	2.69µM*	3.16µM*
O=C(Cc1cccs1)NCc1ccccc1Br	?	?	.	?	19µM*	3.98µM*
O=C(CSc1nnc(-c2ccc3c(c2)OCCO3)o1)N1CCCC1	?	?	?	?	6.75µM*	2.51µM*
SMILES	ELG1 DNA repair	ELG1 genotox	SMN2 splice up	NPC1 prom act	FLuc modulator	Rab9 prom act
CCN(C(=O)Cn1nc(Cc2ccncc2)c2ccccc2c1=O)c1cccc(Cl)c1	.	.	7.8%	.	2.9%	.
CC(C)(C)OC(=O)N/N=C/c1c[nH]c2ccccc12	?	15.2%	.	22.4%	9.53µM*	25.1%
COc1ccc(-c2csc(N3C(=N)SCC3=O)n2)cc1	?	1.64µM*	1µM*	0.447µM*	0.426µM*	0.398µM*
Cc1ccccc1C(=O)NC(=S)N(C)CCc1ccccn1	24.5%	-0.6%	2.1%	1.1%	-0.7%	2.5%
Cc1ccc(/C=C/c2nc3ccccc3s2)s1	?	0.517µM*	-18.2%	15.3%	0.301µM*	?
C/C(=C\C(=O)c1ccc(C)o1)Nc1ccc2c(c1)OCO2	?	?	26.7%	2.82µM*	4.78µM*	2.24µM*
O=C(NCc1cccnc1)Nc1ccc(Cl)c(Cl)c1	?	10.9%	.	18.1%	?	?
CCCCOc1ccc(C2c3c(oc4ccccc4c3=O)C(=O)N2c2nc(C)c(C(=O)OCC)s2)cc1OC (stereo not given)	.	.	-6.5%	.	-0.5%	.
N=c1c2c(n(Cc3ccccc3)c3c1CCC3)CCC2	2.91µM*	-0.6%	-38.1%	-25.4%	-3.3%	-39.2%
O=C(Nc1ccc(-c2cnco2)cc1)c1ccc(Cl)cc1	?	?	.	?	-10.5%	29.6%
O=c1oc2ccccc2cc1-c1nnc(NCc2ccco2)s1	?	?	11.2µM*	1.12µM*	2.69µM*	0.708µM*
Cc1cccc(N=Cc2cc(Br)cc(Cl)c2O)c1	11.1%	-0.7%	-6.2%	0.3%	?	-2.3%
COc1ccc(-c2ccc(NC(=O)c3ccco3)cc2)nn1	?	?	.	?	1.2µM*	0.1µM*
O=C(NC(=S)Nc1ccc2[nH]ncc2c1)c1ccccc1	?	15.5%	21.6%	?	?	?
COc1ccc(OC)c(NC(=O)c2cccnc2)c1	11.3%	2.6%	.	-5.4%	-4.3%	-0.5%
C=C(C)COc1ccc(-c2nc(N)ncc2Oc2ccccc2OC)c(O)c1	-6.9%	4.0%	-4.0%	2.2%	21.3µM*	2.5%
COc1cccc(/C=N/N2CCOCC2)c1O	?	?	.	29.9%	6.75µM*	?
O=C(Nc1cccc(-c2nc3ccccc3o2)c1)c1ccc(-c2ccc(Br)cc2)o1	.	.	-3.2%	.	?	.
COc1ccc(C(CNS(=O)(=O)c2cccc(F)c2)N2CCCC2)cc1 (stereo not given)	-2.3%	-1.3%	.	.	.	.
CN(C)C(=O)c1ccc(NC(=O)CSc2nnc(-c3ccc4c(c3)OCO4)o2)cc1	17.2%	7.4%	.	7.4%	0.6%	0.0%
CCOC(=O)C(C)N1C(=O)S/C(=C/c2cc(C)n(-c3ccncc3)c2C)C1=O (stereo not given)	?	-4.9%	-20.1%	-0.1%	?	20.9%
O=C1N[C@H](Cc2ccccc2)COC(=O)[C@H](Cc2ccc(F)cc2)CC/C=C/C[C@@H]1CC(=O)N(CCO)Cc1ccccc1	20.6µM*	-12.2%	.	.	.	.
